Assay outcomes deposited in PubChem by Broad Institute.
Many of the other results were omitted from the sample, so hits are more common in it than they were.
STK33 kin inh: human STK33 kinase inhibition; Q9BYT3; ADP-Glo luminescence, MBP substrate; inhibition, % at 12.5 µM; 27,000 compounds, 0.44% hits; AID 2322; in the data active = inhibition above about 20%; inconclusive = no clear call, values can overlap the other calls
Target sequence (Q9BYT3 whole entry, looked up): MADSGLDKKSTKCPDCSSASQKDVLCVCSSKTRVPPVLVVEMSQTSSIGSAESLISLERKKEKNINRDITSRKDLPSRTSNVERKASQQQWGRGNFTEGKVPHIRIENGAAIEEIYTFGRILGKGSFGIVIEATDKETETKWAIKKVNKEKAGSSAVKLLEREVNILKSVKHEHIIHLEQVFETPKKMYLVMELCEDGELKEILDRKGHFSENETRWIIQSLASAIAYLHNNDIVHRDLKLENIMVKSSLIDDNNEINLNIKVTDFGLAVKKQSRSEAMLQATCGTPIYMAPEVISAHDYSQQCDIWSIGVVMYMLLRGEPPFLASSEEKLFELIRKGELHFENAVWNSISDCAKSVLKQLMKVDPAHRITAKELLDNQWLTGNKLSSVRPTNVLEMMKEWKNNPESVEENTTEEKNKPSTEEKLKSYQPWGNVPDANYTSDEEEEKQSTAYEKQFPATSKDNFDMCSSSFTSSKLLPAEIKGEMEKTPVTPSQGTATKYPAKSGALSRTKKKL
PD-1 reversal: activators reversing PD-1 mediated T-cell inhibition; primary human CD4 T cells, PD-L1 beads, CellTiter-Glo 96 h; activation, % (no concentration beside the values); 29,000 tested, under 10 active; call rule not given here
NOMO-1 viab: STK33 inhibitor candidate reducing NOMO-1 cell viability; NOMO-1 AML viability, CellTiter-Glo luminescence, 72 h; inhibition, % (concentration not given with the values); 37,000 compounds, 7.5% hits; AID 2330; in the data active = inhibition above about 80%; inconclusive = no clear call, values can overlap the other calls
A number is an active result; i = inactive; ? = inconclusive; nt = not tested or not shown.

SMILES	STK33 kin inh	PD-1 reversal	NOMO-1 viab
C[C@@H]1CN([C@@H](C)CO)C(=O)c2cccc(NC(=O)c3ccc(-c4nccs4)cc3)c2O[C@@H]1CN(C)Cc1ccc(Cl)c(Cl)c1	nt	i	i
COc1ccc(-n2c(SCC(=O)c3ccc(Cl)cc3)nnc2-c2ccccc2)cc1	i	nt	i
C[C@H](CO)N1C[C@H](C)[C@H](CN(C)Cc2ccc(Oc3ccccc3)cc2)Oc2c(NC(=O)C3CCCCC3)cccc2C1=O	nt	i	109.4
COc1cc(O)c(CC=C(C)C)cc1C(=O)/C=C/c1ccc(O)c(CC=C(C)C)c1	i	i	86
COc1c(O)ccc(C(c2cn(C)c3ccccc23)c2cn(C)c3ccccc23)c1[N+](=O)[O-]	i	nt	i
C[C@H](CO)N1C[C@H](C)[C@H](CN(C)Cc2ccccc2)Oc2ccc(NC(=O)Nc3ccccc3)cc2CC1=O	nt	nt	i
Cc1cc(C)nc(Nc2n[nH]c(CSc3nc4ccccc4s3)n2)n1	i	nt	i
CCCC1=C(C(=O)OCC)C(c2cccnc2)n2ncnc2N1 (stereo not given)	i	i	i
COc1ccccc1NC(=O)c1c(NCc2ccc(C)o2)sc2c1CCC2	i	nt	i
C[C@H]1CN([C@@H](C)CO)C(=O)Cc2cc(NS(=O)(=O)c3ccc(F)cc3)ccc2O[C@@H]1CN(C)Cc1ccc(-c2ccccc2)cc1	i	nt	122
O=C(CSc1nnc(-c2ccccc2Cl)n1-c1ccccc1)N1CCc2ccccc21	i	nt	i
C[C@@H]1CN([C@H](C)CO)C(=O)c2cccc(NC(=O)c3ccncc3)c2O[C@@H]1CN(C)Cc1ccc(C(=O)Nc2ccccc2N)cc1	nt	i	128
O=C(O)CCC(=O)Nc1ccc(NC(=O)c2ccccc2)c(Cl)c1	i	i	i
Cc1noc(C)c1S(=O)(=O)N(C)C[C@H]1OCCCC[C@@H](C)Oc2ccc(NC(=O)Nc3ccc(C(F)(F)F)cc3)cc2C(=O)N([C@H](C)CO)C[C@@H]1C	i	i	104.1
Cc1nc2sc3c(c2c2nnc(SCC(=O)c4ccccc4)n12)CCCC3	nt	i	i
CCN(CCS(=O)(=O)c1ccc(Cl)cc1)S(=O)(=O)c1ccc(Cl)cc1	nt	i	i
O=C(CN1C(=O)c2cccc3cccc1c23)Nc1cccc([N+](=O)[O-])c1	i	i	i
C[C@H]1CN([C@@H](C)CO)C(=O)c2cccc(NC(=O)Nc3cccc4ccccc34)c2O[C@H]1CN(C)C(=O)Nc1ccc(C(F)(F)F)cc1	nt	i	109
CC(=O)c1ccc(NC(=O)COc2ccccc2C(=O)Nc2sc3c(c2C#N)CCCC3)cc1	i	i	i
Cc1c(NC(=S)NC(=O)COc2ccccc2)cccc1-c1nc2ccccc2s1	i	nt	i
N=c1sc2ccccc2n1C(=O)OCc1ccccc1	nt	i	i
COc1cc(O)c(C(=O)c2c(C)cc(O)cc2OC)c(O)c1	i	i	121
CNC(=O)CN(c1ccc(C)cc1)S(=O)(=O)c1ccccc1	i	nt	i
C[C@H]1CN([C@@H](C)CO)C(=O)Cc2cc(NS(C)(=O)=O)ccc2O[C@@H]1CN(C)Cc1ccc(Cl)c(Cl)c1	i	nt	98
O=C(Cn1cc(C(=O)c2ccccc2F)c2ccccc21)NCC1CCCO1 (stereo not given)	i	i	i
SMILES	STK33 kin inh	PD-1 reversal	NOMO-1 viab
S=c1cc[nH]c(=S)n1-c1nc(-c2ccccc2)sc1-c1ccccc1	nt	i	i
C[C@H]1CN([C@@H](C)CO)C(=O)c2cc(N(C)C)ccc2O[C@@H]1CN(C)Cc1ccc(Cl)c(Cl)c1	i	i	i
C[C@H](CO)N1C[C@H](C)[C@@H](CN(C)Cc2ccc(C(F)(F)F)cc2)Oc2ccc(NC(=O)Nc3ccc(C(F)(F)F)cc3)cc2C1=O	nt	nt	130
Cc1ccc(S(=O)(=O)Nc2ccc3c(c2)CC(=O)N([C@H](C)CO)C[C@@H](C)[C@@H](CN(C)Cc2ccc(C(=O)Nc4ccccc4N)cc2)O3)cc1	nt	i	107.4
COc1ccc(-c2nc3ccc4ccccc4c3c3c2CCC3)cc1	nt	i	i
C[C@@H]1CN([C@@H](C)CO)C(=O)Cc2cc(NC(=O)NC3CCCCC3)ccc2O[C@@H]1CN(C)C(=O)Nc1ccc(C(F)(F)F)cc1	i	i	i
COc1ccccc1-n1c(SCC(=O)c2ccc(Cl)cc2)nc2ccccc2c1=O	i	i	i
COc1ccc(S(=O)(=O)Nc2ccc3c(c2)C(=O)N([C@H](C)CO)C[C@H](C)[C@H](CN(C)Cc2ccc(-c4ccccc4)cc2)O3)cc1	nt	i	i
O[C@]12CO[C@H](c3ccc4c(c3)OCO4)[C@H]1CO[C@@H]2c1ccc2c(c1)OCO2	i	i	i
COc1ccc(NC(=O)Nc2ccc3c(c2)C(=O)N([C@H](C)CO)C[C@H](C)[C@@H](CN(C)Cc2ccc(C(F)(F)F)cc2)O3)cc1	nt	i	107
Cc1noc(C)c1NC(=O)Nc1ccc2c(c1)CC(=O)N([C@H](C)CO)C[C@@H](C)[C@@H](CN(C)Cc1ccc(C(=O)Nc3ccccc3N)cc1)O2	nt	i	i
C[C@@H]1CN([C@H](C)CO)C(=O)c2cc(NC(=O)Cn3cnnn3)ccc2O[C@H]1CN(C)Cc1ccc(C(=O)Nc2ccccc2N)cc1	nt	i	i
O=C(O)c1cc(=O)[nH]c2c(C(F)(F)F)cccc12	nt	i	i
O=C(CCN1CCCCC1)N1N=C(c2ccc(Cl)cc2)CC1c1ccco1 (stereo not given)	i	i	i
C[C@H]1CN([C@@H](C)CO)C(=O)c2cc(NC(=O)CCC(F)(F)F)ccc2O[C@H]1CN(C)Cc1ccc(C(=O)Nc2ccccc2N)cc1	nt	i	106
FC(F)(F)C1(C(F)(F)F)N=C(c2ccccc2)OC(N2CCCCC2)=N1	nt	i	i
COc1ccccc1N1CCN(C(=O)CN(c2cc(Cl)ccc2OC)S(C)(=O)=O)CC1	i	nt	i
COc1cc(OC)cc(-c2nc(N)c3c(C)c(-c4ccc(OC)c(OC)c4)sc3n2)c1	nt	i	115
COc1ccc(OC)c(NC(=O)CSc2nc(-c3ccccc3)nc3c2COC(C)(C)C3)c1	i	i	i
C[C@@H]1CN([C@@H](C)CO)C(=O)c2cc(NC(=O)Nc3ccc(C(F)(F)F)cc3)ccc2O[C@@H]1CN(C)C(=O)NC1CCCCC1	i	i	107
CC(=O)Cc1ccccc1OCC(=O)O	i	nt	i
COc1cc(OC)c(O[C@@H]2O[C@H](COC(=O)c3cc(O)c(O)c(O)c3)[C@@H](O)[C@H](O)[C@H]2O)c(OC)c1	i	i	i
C/C=C1/[C@H](O[C@@H]2O[C@H](CO)[C@@H](O)[C@H](O)[C@H]2O)OC=C(C(=O)OC)[C@H]1CC(=O)OCCc1ccc(O)c(O)c1	i	nt	nt
O=C1C(Nc2ccccc2)=CC(=O)c2ncccc21	i	i	142
C[C@H](CO)N1C[C@H](C)[C@@H](CN(C)Cc2ccc(C(=O)Nc3ccccc3N)cc2)Oc2c(NC(=O)Nc3ccc(F)cc3)cccc2C1=O	nt	i	125
Cc1nn(Cc2cccc(C(=O)NC(=O)Nc3ccc(Cl)cc3)c2)c(C)c1Br	nt	i	106.9
Cc1ccc(Cl)cc1NC(=O)CSc1nnc(-c2ccccc2)n1-c1ccccc1	i	i	i
